Source: PubChem
Many of the other results were omitted from the sample, so hits are more common in it than they were.
Bm FixLJ act – B. multivorans fixK reporter activation | hit rate 0.3% among 29,000 | z-score (test concentration not listed) | B. multivorans fixK-promoter GFP reporter, 18 h; stronger effect = higher value | AID 1918990;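 active = replicate mean overnight rise in green fluorescent reporter signal, 3 or more SD over negative controls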
Starred values were filed as active, the others as inactive.

SMILES	Bm FixLJ act
O=C(Cn1ncc2c3ccccc3n(Cc3ccc(F)cc3)c2c1=O)NCc1cccs1	-0.7
O=C(Cn1ncc2c3ccccc3n(Cc3cccc(Cl)c3)c2c1=O)N1CCCCC1	2
CCN(CC)CCNC(=O)Cn1ncc2c3ccccc3n(Cc3ccc(Cl)cc3)c2c1=O	3.5*
COc1ccccc1CCNC(=O)CCc1c(C)c2cc3c(C)c(C)oc3cc2oc1=O	0.85
O=C(Cn1ncc2c3ccccc3n(Cc3ccccc3)c2c1=O)NCc1cccs1	-0.73
Cc1cc(CC2CN(CC(=O)NCCc3ccc(F)cc3)CC2O)n[nH]1 (stereo unspecified)	0.62
CC1CCN(C(=O)Cn2ncc3c4ccccc4n(Cc4ccc(Cl)cc4)c3c2=O)CC1	7.3*
CC(C)c1ccc(/C=C(\C#N)c2nc(-c3cc4ccccc4oc3=O)cs2)cc1	1
CCCCN(CC)CCCNC(=O)Cn1ncc2c3ccccc3n(C)c2c1=O	-1.8
CN(Cc1cccc(O)c1)C(=O)NC(CN1CCCC1)C(C)(C)C (stereo unspecified)	-0.24
O=C(Cn1ncc2c3ccccc3n(Cc3ccccc3)c2c1=O)N1CCCCCC1	-2.6
CCc1ccc2ncc3c(-c4ccccc4)nn(-c4ccccc4)c3c2c1	3.3*
OCCNc1nc(C2CCOC2)cc(N2CCC3(CCCC3)C2)n1 (stereo unspecified)	0.15
Cc1csc2nc(COc3cccc(NC(=O)c4ccccc4F)c3)cc(=O)n12	3*
CC(CCc1ccccc1)NC(=O)Cn1ncc2c3ccccc3n(Cc3ccccc3)c2c1=O (stereo unspecified)	-2.7
CC(=O)c1ccc(N2CCN(C(=O)C3CCCN(S(=O)(=O)c4ccc(Br)s4)C3)CC2)cc1 (stereo unspecified)	-1.1
COc1ccc(NC(=O)CC2C(=O)N(c3ccccc3)C(=O)N2CCC2=CCCCC2)cc1 (stereo unspecified)	-1.8
Nc1c(C(=O)Nc2ccccc2Br)sc2nc(-c3cccs3)ccc12	-4.1
CC(C)NC(=O)c1cc(N2CCCC(Cc3nc4ccccc4[nH]3)C2)ccn1 (stereo unspecified)	-0.32
CC(CCc1ccccc1)NC(=O)Cn1ncc2c3ccccc3n(Cc3ccccc3F)c2c1=O (stereo unspecified)	-1.8
COc1ccc(-c2cc3nc(-c4ccccc4)cc(C(F)(F)F)n3n2)cc1	0.13
Cc1ccc(CN2CCC3(CC2)CN(Cc2c(C)noc2C)CCO3)nc1	-0.69
CCOC(=O)C1=C(C)NC(C)=C(C(=O)OC)C1c1cccc([N+](=O)[O-])c1 (stereo unspecified)	-1.4
Cc1ccc(CN(Cc2cccn2-c2nnc(N3CCCC3=O)s2)C(=O)Nc2cc(C)cc(C)c2)cc1	0.62
COc1ccc(OC)c(Nc2nc3ccccc3nc2-n2nc(C)cc2C)c1	-0.33
SMILES	Bm FixLJ act
Cn1ncc2cc(NC(=O)N3CC4CCC(C3)C4O)ccc21 (stereo unspecified)	-2.8
Cc1ccccc1Cn1c2ccccc2c2cnn(CC(=O)N3CCC(C)CC3)c(=O)c21	-2.8
COc1cccc(NC(CNS(=O)(=O)c2ccc(C)cc2)c2ccccc2)c1 (stereo unspecified)	1
Cc1ccc(C)c(N2CCN(C3=C(c4ccccc4)C(=O)c4ccccc43)CC2)c1	0.03
COc1ccc(C2=C(Nc3ccc(Br)c(C)c3)c3ccccc3C2=O)cc1	3.1*
O=C(CCC1N=C2c3ccccc3N=C(SCc3ccccc3Cl)N2C1=O)NCCc1ccccc1 (stereo unspecified)	1
CCc1cc(N2CC(O)C(Cc3ccnc4ccccc34)C2)nc(N(C)C)n1 (stereo unspecified)	-0.49
Nc1ncc(C=CC(=O)NCc2ccc3[nH]c(=O)[nH]c3c2)cn1	-2.2
CCC(C)n1c(=N)c(S(=O)(=O)c2ccc(C)cc2)cc2c(=O)n3cc(C)ccc3nc21 (stereo unspecified)	5.7*
CCC(C)n1c(=N)c(S(=O)(=O)c2ccccc2)cc2c(=O)n3ccccc3nc21 (stereo unspecified)	-2.8
COc1cccc(NC(CNS(=O)(=O)c2ccc(Cl)cc2)c2ccccc2)c1 (stereo unspecified)	4.2*
Cc1ccc(C)c(NC2=C(c3ccc(C(F)(F)F)cc3)C(=O)c3ccccc32)c1	0.58
COc1ccccc1NC(=O)c1sc2nc3c(cc2c1N)CCCCCC3	-2.2
CC1(C(=O)N2CCC(c3nnc(Cn4ccnc4)n3C3CC3)CC2)CC1	-0.66
COc1cc(-c2ccc(C(=O)NCC3(CO)CCOCC3)cc2)ccc1O	-1.2
CCNc1ncc(C(=O)NCCc2cccc(OC)c2)cn1	-0.33
O=C(CCc1ccc(O)cc1)N1CCC(c2nccn2CC2CC2)CC1	-0.52
COc1ccccc1Nc1nc2ccc(Cl)cc2nc1-n1nc(C)cc1C	3.2*
COc1ccc(Nc2nc3ccccc3nc2NS(=O)(=O)c2ccc(C)cc2)c(OC)c1	-0.4
CCc1nccn1CCNC(=O)c1cccc(-c2ccsc2C(C)=O)c1	0.04
COc1ccc(-c2cc(C(F)(F)F)n3ncc(-c4ccccc4)c3n2)cc1	3.3*
Cc1cc(C(=O)N2CCN(c3ccc4nccn4n3)CC2)c(C)o1	-0.25
COc1ccc(CNC(=O)Cn2ncc3c4ccccc4n(Cc4cccc(Cl)c4)c3c2=O)cc1	24*
O=C(Cn1ncc2c3ccccc3n(Cc3ccccc3)c2c1=O)NCc1ccccc1	-2.9
CC(C)c1nc(CN(C)C(=O)c2ccc(N3CCCC3)c(Cl)c2)no1	0.3
SMILES	Bm FixLJ act
Cc1cc2oc3c(c(=O)c2cc1C)C1(C(=O)N(C)c2ccccc21)N(CCO)C3=O (stereo unspecified)	-0.54
Cc1nc(SCc2cccc(Cl)c2)nc2c1CCCC2	3*
Cc1c2cnn(CC(=O)NCc3ccccc3)c(=O)c2c(C)n1Cc1cccc(Cl)c1	0.25
CSCc1noc(CNC(=O)Nc2cccc3nn(C)nc23)n1	-0.39
CN(C)CCCN(C)C(=O)CCc1nc2ccc(F)cc2[nH]1	-1.5
Cn1nnc(-c2ccc(C(=O)NCc3csc(N)n3)cc2)n1	0.56
CCOc1cc(Br)c(C2C(C(=O)OC)=C(C)NC3=C2C(=O)c2ccccc23)cc1OCC (stereo unspecified)	-0.42
CCOc1cc(C2C(C(=O)OC)=C(C)NC3=C2C(=O)c2ccccc23)cc(Br)c1OCC (stereo unspecified)	0.6
Cc1ccc(NC2(c3ccccc3)C(=O)c3ccccc3C2=O)cc1F	0.63
COc1cccc(-c2[nH]ncc2C(=O)N2CC3C4CCC(C4)C3C2)c1 (stereo unspecified)	-0.36
COc1ccc(NCc2nc3ccccc3n2CCOc2ccccc2C)cc1	1
Cc1[nH]c(CN2CCn3nc(C(O)c4nccn4C)cc3C2)cc1C#N (stereo unspecified)	-1.6
O=C(Cn1ncc2c3ccccc3n(Cc3cccc(Cl)c3)c2c1=O)NCCC1=CCCCC1	13*
Cc1ccccc1CN1CCNC(=O)C1CC(=O)NCc1nnc2ccccn12 (stereo unspecified)	-1.5
O=C(NCCC1=CCCCC1)c1ccc2c(c1)N(Cc1ccc(Cl)cc1)C(=O)c1ccccc1S2(=O)=O	-1.1
CN(C)C(=O)CCC(=O)NC1CCOCC1Oc1ccc(CO)cc1 (stereo unspecified)	0.4
O=C(NCc1cccc(Cl)c1)c1ccc2c(Cl)c3c(nc2c1)CCCC3	0.43
Cc1cc(C)cc(NC2=C(c3ccccc3)C(=O)c3ccccc32)c1	4*
COc1ccccc1CNC(=O)CCC1N=C2c3ccccc3N=C(SCc3cccc(Cl)c3)N2C1=O (stereo unspecified)	-0.78
O=C(Cn1ncc2c3ccccc3n(Cc3cccc(Cl)c3)c2c1=O)NC1CCCCCC1	23*
